From the supplement of paper PMC8387472

Legend:
Assay in all cases: fraction of edited reads among all mapped reads; higher = more Cas9 editing
Settings in all cases: mESC; 2uM; 72 h treatment, harvest day 5
[1] = compound: CC(=O)O/N=C1\C(=O)N(Cc2cc(Cl)ccc2Cl)c2ccc(Cl)cc21
[2] = compound: CC(C)(C#N)c1ccc(N2C(=O)OCc3cnc4ccc(-c5cnc6ccccc6c5)cc4c32)cc1
[3] = compound: CCCCOc1c(C(=O)c2c(F)cc(C)cc2F)c[nH]c2nncc1-2
[4] = compound: CCN1CCN(CC(=O)Nc2ccc(-c3cccc4c(=O)cc(N5CCOCC5)oc34)c3sc4ccccc4c23)CC1
[5] = compound: CCc1c2c(nc3ccc(OC(=O)N4CCC(N5CCCCC5)CC4)cc13)-c1cc3c(c(=O)n1C2)COC(=O)[C@]3(O)CC [Irinotecan HCl Trihydrate]
[6] = compound: CCn1c(=O)c(-c2ccc(Cl)cc2Cl)cc2cnc(Nc3ccc(N4CCNCC4)c(F)c3)nc21
[7] = compound: CNc1ccc([N+](=O)[O-])c(Nc2ccc3[nH]ncc3c2)n1
Rifapentine = compound: CO[C@H]1/C=C/O[C@@]2(C)Oc3c(C)c(O)c4c(O)c(c(/C=N/N5CCN(C6CCCC6)CC5)c(O)c4c3C2=O)NC(=O)/C(C)=C\C=C\[C@H](C)[C@H](O)[C@@H](C)[C@@H](O)[C@@H](C)[C@H](OC(C)=O)[C@@H]1C [Rifapentine]
[8] = compound: COc1ccccc1-c1cc(Nc2cccc(CS(N)(=O)=O)c2)ncn1
[9] = compound: C[C@@H]1CN(CC(=O)Nc2ccc3c(c2)Cc2cccc(-c4cc(=O)cc(N5CCOCC5)o4)c2S3)C[C@H](C)O1

| Target | fraction of edited reads among all mapped reads [1] | fraction of edited reads among all mapped reads [2] | fraction of edited reads among all mapped reads [3] | fraction of edited reads among all mapped reads [4] | fraction of edited reads among all mapped reads [5] | fraction of edited reads among all mapped reads [6] | fraction of edited reads among all mapped reads [7] | fraction of edited reads among all mapped reads (Rifapentine) | fraction of edited reads among all mapped reads [8] | fraction of edited reads among all mapped reads [9] |
| --- | --- | --- | --- | --- | --- | --- | --- | --- | --- | --- |
| 1.0 (DMSO control at this site: 1-bp insertion 0.521, MH deletion 0.323, edited 0.141) GTGTCACAGTGCACGAGTGACGGGATAATGTGCTGACAGGTAATTGATAGGCTTCCAACTT | 0.144 | 0.154 | 0.163 | 0.0521 | 0.194 | 0.145 | 0.207 | 0.256 | 0.203 | 0.152 |
| 17.0 (DMSO control at this site: 1-bp insertion 0.112, MH deletion 0.348, edited 0.058) CCATAGCGCGATAAATATGACGGCTCATCCTGTATGACGGCTCATCCTGTATCAACTGTCC | 0.0666 | 0.0797 | 0.0794 | 0.0411 | 0.0882 | 0.0594 | 0.0812 | 0.115 | 0.0964 | 0.0394 |
| 25.0 (DMSO control at this site: 1-bp insertion 0.017, MH deletion 0.774, edited 0.143) GGGCCTGAATGGTGTGGACATCTACTCGCTGGTGAGCTGGTGACTGAAAACATTCAGTGGC | 0.18 | 0.183 | 0.184 | 0.0836 | 0.211 | 0.167 | 0.199 | 0.306 | 0.205 | 0.0682 |
| 21.0 CGATTGAGAGTCAAACGGGCCAGAAAACTCCGGGAACGGGCCAGAAAACTCCGGGGCATGG | 0.124 | 0.106 | 0.132 | 0.0441 | 0.152 |  | 0.141 | 0.199 | 0.144 | 0.046 |
| 26.0 (DMSO control at this site: 1-bp insertion 0.518, MH deletion 0.262, edited 0.026) AGGGCGCGCCCCACGCACTCTGCGGCAAGTCCCTCTGCGGCAAGTCCTCGGCCCGGAAGAC | 0.0291 | 0.0255 | 0.0319 | 0.0118 | 0.0344 | 0.0242 | 0.0263 | 0.0398 | 0.0351 | 0.0296 |
| 3.0 (DMSO control at this site: 1-bp insertion 0.109, MH deletion 0.149, edited 0.09) TGCTAGCGCCCCCACAAAGCGGACCAGCCAGCACTATAGGGAATAAGGCCAACTTGCACCC | 0.101 | 0.0887 | 0.115 | 0.0444 | 0.124 | 0.099 | 0.103 | 0.178 | 0.123 | 0.0619 |
| 18.0 (DMSO control at this site: 1-bp insertion 0.114, MH deletion 0.789, edited 0.094) GCGCAAGTGCATAAGTTTTTCTTAAGGCGTGCCTTTAAGGCGTGCCTTTGTCGGTCCTGGA | 0.103 | 0.109 | 0.105 | 0.064 | 0.111 | 0.0889 | 0.116 | 0.175 | 0.122 | 0.0564 |
| 41.0 (DMSO control at this site: 1-bp insertion 0.022, MH deletion 0.754, edited 0.115) AAAGAGACAGCAGGTATGAATCCATCTTCCTGACCCTTGGGACCAGCCGGGGCAGTGAAGC | 0.135 | 0.15 | 0.152 | 0.0542 | 0.19 | 0.126 | 0.162 | 0.23 | 0.171 | 0.0671 |
| 35.0 (DMSO control at this site: 1-bp insertion 0.01, MH deletion 0.72, edited 0.098) CCACTTTTAGAGAGGGTGAAAATCATCAGTTATCATCAGGGCAACAAATTGCTTTCTCCTA |  | 0.143 |  | 0.0527 | 0.166 | 0.111 | 0.148 | 0.208 | 0.151 | 0.0395 |
| 19.0 (DMSO control at this site: 1-bp insertion 0.121, MH deletion 0.101, edited 0.057) TCTGCAGGGGTCGGAACCCGGGGGCTAGGGCTATCCCGGGGGCTAGGGCTATTAGCGAACC | 0.0656 | 0.0719 | 0.0679 | 0.0342 | 0.0806 | 0.0564 | 0.0687 | 0.0905 | 0.087 | 0.0476 |
| 42.0 (DMSO control at this site: 1-bp insertion 0.145, MH deletion 0.655, edited 0.132) GGGCTAAACCTATGAGCACAGTAGAACTAAGGGTGGGTGGTGTAGCTAAAGAACTTGACCA | 0.151 | 0.153 | 0.161 | 0.0618 | 0.191 | 0.139 | 0.184 | 0.27 | 0.187 | 0.0909 |
| 0.0 (DMSO control at this site: 1-bp insertion 0.463, MH deletion 0.339, edited 0.14) AGGATTACCGAGACCTACGCGAACCGAAATCGCTGTCCGGTGCGCAAGCAGGGCTGGCGTC | 0.147 | 0.154 | 0.172 | 0.0626 | 0.218 | 0.155 | 0.203 | 0.274 | 0.213 | 0.15 |
| 44.0 (DMSO control at this site: 1-bp insertion 0.181, MH deletion 0.512, edited 0.123) ACACATACCTTCTTCGAGGCAGCCAGCATGATGAGACAGGTCTCCCACAAACACATCGTGT | 0.149 | 0.14 | 0.157 | 0.0618 | 0.202 | 0.138 | 0.17 | 0.251 | 0.195 | 0.111 |
| 32.0 (DMSO control at this site: 1-bp insertion 0.03, MH deletion 0.85, edited 0.898) AGAAGTCCAGGATCAGGGGGACTGGGGTCGGGAGGGTGGGGCAGGAAGGAAGCCAGAATCA | 0.893 | 0.917 | 0.893 | 0.793 | 0.944 | 0.929 | 0.921 | 0.946 | 0.934 | 0.841 |
| 38.0 (DMSO control at this site: 1-bp insertion 0.063, MH deletion 0.487, edited 0.17) GGGCTGGGTGCTAAAATGAGGAGCTCCAAGAAGACTGAGGTGAACCTGGAGGCCCCTGAGC | 0.178 | 0.169 | 0.188 | 0.0737 | 0.243 | 0.147 | 0.206 | 0.26 | 0.204 | 0.107 |
| 47.0 (DMSO control at this site: 1-bp insertion 0.095, MH deletion 0.585, edited 0.118) GAGTGGTCCCGAGCCAGGAACTGTGTGTGTTGCAGGGGGGCAGTAACTCCCCAACTCCCTC | 0.124 | 0.13 | 0.135 | 0.0496 | 0.156 | 0.121 | 0.151 | 0.198 | 0.151 | 0.0862 |
| 43.0 (DMSO control at this site: 1-bp insertion 0.134, MH deletion 0.714, edited 0.104) AGTTTAACTTACTCCGGCCAAAAAAGAACTGCACCTCTGGAGCGGGTTAGTGGTGGTGGTA | 0.15 | 0.143 | 0.151 | 0.0617 | 0.184 | 0.119 | 0.164 | 0.218 |  | 0.0771 |
| 40.0 (DMSO control at this site: 1-bp insertion 0.072, MH deletion 0.192, edited 0.189) GCGAATCAACTGTTCAACAACAGCAGCAGCCACCTGGAGGACTACAGTGGCCTGTCCGTGT | 0.203 | 0.198 | 0.224 | 0.0829 | 0.259 | 0.184 | 0.242 | 0.327 | 0.271 | 0.219 |
